From PubChem BioAssay (NCATS)
Unmarked numbers belong to inactive results. Inconclusive results are not listed. Entries that show only a call come without a potency. The source made the active and inactive calls. Unless noted, the call rests on the fitted dose curve; in most records, active means well fitted curve in the direction sought with a large enough effect; inconclusive means small, poorly fitted or top-dose-only effect, or another doubt; inactive means no such curve, though single readings can be large; an effect the other way counts as inactive or inconclusive.

Tests used:
[1] = Cell Viability - BJ (AID 421; calls by dose curve;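 further: potency means the concentration at half of the fitted maximal effect; cells exposed to compound for 40 hours at 37 °C before readout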); conditions: BJ fibroblast viability, qHTS
How it was run: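 Quantitative HTS: ATP depletion in BJ cells after 40 hr compound exposure in complete culture medium, detected with CellTiter-Glo; AC50 from standard Hill fits.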

[2] = Cell Viability - Hek293 (AID 427;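 active means compounds whose dose-response curve shows a full or clear partial loss of cell viability, called from curve shape rather than a numeric limit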;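 further: potency means the concentration at half of the fitted maximal effect; cells exposed to compound for 40 hours at 37 °C before reading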); conditions: qHTS
How it was run: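 AC50 values derive from Hill-modelled concentration-response of ATP-based luminescence, normalized between DMSO-only and 100 uM tamoxifen controls. Cells were exposed in complete culture medium for 40 hr at 37 °C before detection.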

[3] = Cell Viability - HepG2 (AID 433; calls by dose curve;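 further: potency means the concentration at half of the fitted maximal effect; potency for ATP loss meaning cytotoxicity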); conditions: qHTS
How it was run: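 Read-out is luciferase-based quantitation of cellular ATP as a measure of viable HepG2 cells after 40 h treatment at 37 °C. Signal decrease is scaled between DMSO-only and 100 uM tamoxifen controls, with AC50 fitted by the Hill equation.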

[4] = Cell Viability - MRC5 (AID 434; calls by dose curve;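 further: potency means the concentration at half of the fitted maximal effect; potency reflects cytotoxicity seen as loss of intracellular ATP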); conditions: MRC5 lung fibroblast viability, qHTS
How it was run: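 MRC5 normal human lung fibroblasts (1500/well) were treated with compounds for 40 hr at 37 °C in complete medium, and viable cells were measured as intracellular ATP by CellTiter-Glo luminescence. AC50 came from Hill fits, normalized to DMSO and 100 uM tamoxifen.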

[5] = Cell Viability - SK-N-SH (AID 435; calls by dose curve;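 further: potency means the concentration at half of the fitted maximal effect; compound exposure lasted 40 h at 37 °C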); conditions: SK-N-SH neuroblastoma cell viability qHTS
How it was run: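 Luminescent ATP signal served as the viability read-out after 40 hours of compound treatment of human neuroblastoma SK-N-SH cells. Concentration-response data, scaled between DMSO and 100 uM tamoxifen, gave AC50 values by standard Hill modeling.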

[6] = Cell Viability - N2a (AID 540); conditions: N2a mouse neuroblastoma cell viability; at 92.2 µM (top of the series); further: nearly all actives have a fitted effect of over 45% in size
How it was run: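 Mouse neuroblastoma N2a cells, 1500/well, exposed to compounds 40 h at 37 °C in complete medium. Viability measured as cellular ATP by CellTiter-Glo luminescence; AC50 from Hill fits of concentration-response.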

[7] = Cell Viability - NIH 3T3 (AID 541); conditions: NIH 3T3 cell viability, qHTS; activity change, negative = cytotoxicity: at 92.2 µM (top of the series); further: nearly all actives have a fitted effect of over 25% in size
How it was run: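 Mouse NIH 3T3 fibroblasts, 1000 cells/well, rested 5 hr at 37 °C, then exposed to compound for 40 hr at 37 °C in complete medium. Viability read as intracellular ATP by CellTiter-Glo luminescence; AC50 from Hill-equation fits of concentration-response data.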

[8] = Cell Viability - HUV-EC-C (AID 542); further: nearly all actives have a fitted effect of over 35% in size
How it was run: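 HUV-EC-C human vascular endothelial cells, 1000/well, exposed to compound for 40 hr at 37 °C in complete medium. Intracellular ATP was read by CellTiter-Glo luminescence. AC50 came from Hill-equation fits of concentration-response data.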

[9] = Cell Viability - H-4-II-E (AID 543); further: nearly all actives have a fitted effect of over 35% in size
How it was run: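 Rat hepatoma H-4-II-E cells, 1500 per well, treated 40 h at 37 °C in complete medium. Cellular ATP read by CellTiter-Glo luminescence; AC50 from Hill fits of concentration-response.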

[10] = Cell Viability - SH-SY5Y (AID 544); conditions: SH-SY5Y neuroblastoma cell viability; viability change, negative = cytotoxic: at 92.2 µM (top of the series); further: nearly all actives have a fitted effect of over 55% in size
How it was run: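 SH-SY5Y human neuroblastoma cells (1500/well) incubated 5 h, then compound-treated 40 h at 37 °C in complete medium. Viability read as intracellular ATP by CellTiter-Glo luminescence after 20 min; AC50 from Hill-equation fits of qHTS concentration-response.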

[11] = Cell Viability - Renal Proximal Tubule (AID 545); conditions: renal proximal tubule cells viability; at 91.7 µM (top of the series), primary cells of rat origin unless noted; further: nearly all actives have a fitted effect of over 40% in size
How it was run: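 Luminescent ATP signal (CellTiter-Glo) served as the viability read-out after 40 hr compound exposure of freshly isolated rat proximal tubule cells at 37 °C. Concentration-dependent ATP loss was fitted with the Hill equation to give AC50.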

[12] = Cell Viability - Mesenchymal (AID 546);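 further: cells exposed to compound for 40 hours before reading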
How it was run: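 Normal human renal glomerulus-derived kidney mesenchymal cells, 1000 per well in complete medium, were treated with compounds for 40 hr at 37 °C. Viability was read as intracellular ATP by CellTiter-Glo luminescence; AC50 values came from Hill-equation fits of qHTS concentration-response data.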

[13] = Cellular Toxicity (caspase-3) HepG2 (AID 654);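 further: cells exposed to compound for 16 hours before reading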
How it was run: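 HepG2 cells (1500/well) were treated 16 h at 37 °C in complete medium, then caspase 3/7 activity was read by Caspase-Glo luminescence. Data were normalized to DMSO and 100 uM tamoxifen; AC50 came from Hill-equation fits of qHTS concentration-response.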

[14] = Cellular Toxicity (caspase-3) Jurkat (AID 655); conditions: Jurkat caspase-3 activation, luminescence, DMSO = 0%, tamoxifen = 100%; at 92.2 µM (top of the series);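 further: cells exposed to compound for 16 h at 37 °C before reading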
How it was run: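 5000 Jurkat cells/well; compound 16 hr, 37 °C; Caspase-Glo 3/7 added, 20 min RT; luminescence read. Norm: DMSO = 0%, tamoxifen 100 uM = 100%. AC50, Hill model.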

[15] = Cellular Toxicity (caspase-3) HUV-EC-C (AID 656)
How it was run: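 qHTS; HUV-EC-C, 1000 cells/well; 5 hr settle, 16 hr cmpd, 37°C; Caspase-Glo 3/7, 20 min RT; luminescence. Norm: DMSO = 0%, tamoxifen 100 uM = 100%. Hill-fit AC50.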

[16] = Cellular Toxicity (caspase-3) SHSY5Y (AID 657)
How it was run: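 qHTS, SH-SY5Y, 1500 cells/well, 5 h pre-incubation 37 °C; compound 16 h 37 °C; Caspase-Glo 3/7 1 h RT; luminescence. Norm.: DMSO = 0, 10 uM staurosporine = 100%. Hill fit → AC50.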

[17] = Cellular Toxicity (caspase-3) BJ (AID 658)
How it was run: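 Luminescent aminoluciferin-substrate cleavage reports caspase 3/7 activity in normal human BJ fibroblasts after 16 hr compound exposure at 37 °C. Normalized to DMSO (basal) and 10 uM staurosporine (100%); AC50 from Hill fit of concentration-response.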

[18] = Cellular Toxicity (caspase-3) MRC-5 (AID 659)
How it was run: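 Luminescence from caspase-cleaved aminoluciferin substrate (Caspase-Glo 3/7, 1 hr RT) reports caspase 3/7 activity in MRC-5 lung fibroblasts after 16 hr compound exposure. Normalized to DMSO basal and 10 uM staurosporine as 100%; AC50 from Hill fits.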

[19] = Cellular Toxicity (caspase-3) Mesangial (AID 660);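 further: cells exposed to compound for 16 h before the caspase read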
How it was run: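 Human renal glomerular mesangial cells, 1000/well, 5 h at 37 C before 16 h compound treatment. Caspase-Glo 3/7 luminescence after 20 min; normalized to DMSO and 100 uM tamoxifen, AC50 from Hill fit.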

[20] = Cellular Toxicity (caspase-3) SK-N-SH (AID 661)
How it was run: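 Human SK-N-SH neuroblastoma cells, 1500/well, were exposed to compounds for 16 hours at 37 °C. Caspase-Glo 3/7 luminescence was normalized to DMSO (basal) and 10 uM staurosporine (100%), and AC50 came from a Hill fit.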

[21] = Cellular Toxicity (caspase-3) H-4-II-E (AID 663);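 further: cells exposed to compound for 16 hr before readout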
How it was run: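 Luminescence from caspase-cleaved aminoluciferin substrate, read 20 min after reagent addition, reports caspase 3/7 activation in rat H-4-II-E cells after 16 hr compound exposure. Normalized to DMSO (basal) and 100 uM tamoxifen (100%); AC50 from Hill fits.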

[22] = Cellular Toxicity (caspase-3) Hek293 (AID 664);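 further: cells exposed to compound for 16 h at 37 °C before readout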
How it was run: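 HEK293 cells in complete medium treated 16 h at 37 °C, then Caspase-Glo 3/7 luminescence read after 20 min at room temperature. Normalized to DMSO and 100 uM tamoxifen; AC50 from Hill fit of concentration-response.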

[23] = Cellular Toxicity (caspase-3) N2a (AID 665); conditions: N2a cells, luminescence, normalized: DMSO 0%, 10 µM staurosporine 100%; at 92.2 µM (top of the series);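 further: compound exposure lasted 16 h at 37 °C before readout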
How it was run: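 Mouse N2a neuroblastoma cells, 1500 per well, treated 16 h at 37 °C in complete medium; caspase-3/7 activity by Caspase-Glo luminescence after 1 h. Normalized to DMSO and 10 uM staurosporine; AC50 from Hill fits.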

## Clc1cc(Cl)c(-c2cc(Cl)c(Cl)cc2Cl)cc1Cl
[1]
  Potency: > 92 µM
[2]
  Potency: > 92 µM
[3]
  Potency: > 92 µM
[4]
  Potency: 24.3 µM (active)
[5]
  Potency: > 92 µM
[6]
  activity change, negative = cytotoxicity: -93.1% (active)
[7]
  activity change, negative = cytotoxicity: -24.8%
[8]
  Potency: inactive
[9]
  Potency: inactive
[10]
  Potency: inactive
[11]
  activity change, negative = cytotoxicity: -5.09% [at 91.7 µM]
[12]
  outcome: inactive
[13]
  outcome: inactive
[14]
  caspase-3 activation: 0.996%
[15]
  outcome: inactive
[16]
  outcome: inactive
[17]
  outcome: inactive
[18]
  outcome: inactive
[19]
  outcome: inactive
[20]
  outcome: inactive
[21]
  outcome: inactive
[22]
  outcome: inactive
[23]
  caspase-3 activation: -0.702%
